# Target: AgAbp1
# Assay: SPOT peptide array binding signal intensity (averaged, normalized) (arbitrary units (background-subtracted, floor 0; scale differs between SH3 domains)); higher = stronger binding of the SH3 domain to the peptide
# In short: (§1)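 Spot intensities were captured after detection with anti-GST antibody, an HRP-linked anti-mouse secondary and luminol, and quantified with Genespotter. The probes were GST-fused SH3 domains from four yeast species, produced in E. coli BL21(DE3), purified on glutathione Sepharose and incubated at 10 μg/ml overnight at 4°C on cellulose-bound synthetic 15-mer peptides with cysteines replaced by serines. Binding signal is the normalized, background-subtracted spot intensity averaged over replicates, and its arbitrary units differ between domains.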
row,Binder,SPOT peptide array binding signal intensity
1,WRPRIVPILPYITRL,6

# Target: AgBbc1
# Assay: as above
# In short: as §1
row,Binder,SPOT peptide array binding signal intensity
1,WRPRIVPILPYITRL,13.5

# Target: AgBem1-D1
# Assay: as above
# In short: as §1
row,Binder,SPOT peptide array binding signal intensity
1,WRPRIVPILPYITRL,108

# Target: AgBzz1-D1
# Assay: as above
# In short: as §1
row,Binder,SPOT peptide array binding signal intensity
1,WRPRIVPILPYITRL,11

# Target: AgBzz1-D2
# Assay: as above
# In short: as §1
row,Binder,SPOT peptide array binding signal intensity
1,WRPRIVPILPYITRL,7.5

# Target: AgCyk3
# Assay: as above
# In short: as §1
row,Binder,SPOT peptide array binding signal intensity
1,WRPRIVPILPYITRL,9

# Target: AgFus1
# Assay: as above
# In short: as §1
row,Binder,SPOT peptide array binding signal intensity
1,WRPRIVPILPYITRL,90

# Target: AgHof1
# Assay: as above
# In short: as §1
row,Binder,SPOT peptide array binding signal intensity
1,WRPRIVPILPYITRL,132

# Target: AgHse1
# Assay: as above
# In short: as §1
row,Binder,SPOT peptide array binding signal intensity
1,WRPRIVPILPYITRL,434

# Target: AgLsb1
# Assay: as above
# In short: as §1
row,Binder,SPOT peptide array binding signal intensity
1,WRPRIVPILPYITRL,11

# Target: AgLsb4
# Assay: as above
# In short: as §1
row,Binder,SPOT peptide array binding signal intensity
1,WRPRIVPILPYITRL,22

# Target: AgMyo5
# Assay: as above
# In short: as §1
row,Binder,SPOT peptide array binding signal intensity
1,WRPRIVPILPYITRL,2.5

# Target: AgNbp2
# Assay: as above
# In short: as §1
row,Binder,SPOT peptide array binding signal intensity
1,WRPRIVPILPYITRL,140

# Target: AgRvs167
# Assay: as above
# In short: as §1
row,Binder,SPOT peptide array binding signal intensity
1,WRPRIVPILPYITRL,2

# Target: AgSho1
# Assay: as above
# In short: as §1
row,Binder,SPOT peptide array binding signal intensity
1,WRPRIVPILPYITRL,17

# Target: AgSla1-D1-D2
# Assay: as above
# In short: as §1
row,Binder,SPOT peptide array binding signal intensity
1,WRPRIVPILPYITRL,6.5

# Target: AgSla1-D3
# Assay: as above
# In short: as §1
row,Binder,SPOT peptide array binding signal intensity
1,WRPRIVPILPYITRL,4

# Target: CaAbp1-D1
# Assay: as above
# In short: as §1
row,Binder,SPOT peptide array binding signal intensity
1,WRPRIVPILPYITRL,109

# Target: CaAbp1-D2
# Assay: as above
# In short: as §1
row,Binder,SPOT peptide array binding signal intensity
1,WRPRIVPILPYITRL,92.5

# Target: CaBbc1
# Assay: as above
# In short: as §1
row,Binder,SPOT peptide array binding signal intensity
1,WRPRIVPILPYITRL,58.8

# Target: CaBem1-D1
# Assay: as above
# In short: as §1
row,Binder,SPOT peptide array binding signal intensity
1,WRPRIVPILPYITRL,22

# Target: CaBzz1-D1
# Assay: as above
# In short: as §1
row,Binder,SPOT peptide array binding signal intensity
1,WRPRIVPILPYITRL,49.5

# Target: CaBzz1-D2
# Assay: as above
# In short: as §1
row,Binder,SPOT peptide array binding signal intensity
1,WRPRIVPILPYITRL,24.2

# Target: CaCyk3
# Assay: as above
# In short: as §1
row,Binder,SPOT peptide array binding signal intensity
1,WRPRIVPILPYITRL,29.5

# Target: CaFus1
# Assay: as above
# In short: as §1
row,Binder,SPOT peptide array binding signal intensity
1,WRPRIVPILPYITRL,460

# Target: CaHof1
# Assay: as above
# In short: as §1
row,Binder,SPOT peptide array binding signal intensity
1,WRPRIVPILPYITRL,2

# Target: CaHse1
# Assay: as above
# In short: as §1
row,Binder,SPOT peptide array binding signal intensity
1,WRPRIVPILPYITRL,32

# Target: CaLsb1
# Assay: as above
# In short: as §1
row,Binder,SPOT peptide array binding signal intensity
1,WRPRIVPILPYITRL,3.5

# Target: CaLsb4
# Assay: as above
# In short: as §1
row,Binder,SPOT peptide array binding signal intensity
1,WRPRIVPILPYITRL,56

# Target: CaMyo5
# Assay: as above
# In short: as §1
row,Binder,SPOT peptide array binding signal intensity
1,WRPRIVPILPYITRL,1.5

# Target: CaNbp2
# Assay: as above
# In short: as §1
row,Binder,SPOT peptide array binding signal intensity
1,WRPRIVPILPYITRL,574

# Target: CaRvs167
# Assay: as above
# In short: as §1
row,Binder,SPOT peptide array binding signal intensity
1,WRPRIVPILPYITRL,54

# Target: CaRvs167-3
# Assay: as above
# In short: as §1
row,Binder,SPOT peptide array binding signal intensity
1,WRPRIVPILPYITRL,56

# Target: CaSho1
# Assay: as above
# In short: as §1
row,Binder,SPOT peptide array binding signal intensity
1,WRPRIVPILPYITRL,298

# Target: CaSla1-D1-D2
# Assay: as above
# In short: as §1
row,Binder,SPOT peptide array binding signal intensity
1,WRPRIVPILPYITRL,6

# Target: CaSla1-D3
# Assay: as above
# In short: as §1
row,Binder,SPOT peptide array binding signal intensity
1,WRPRIVPILPYITRL,2

# Target: ScAbp1
# Assay: as above
# In short: as §1
row,Binder,SPOT peptide array binding signal intensity
1,WRPRIVPILPYITRL,17

# Target: ScBbc1
# Assay: as above
# In short: as §1
row,Binder,SPOT peptide array binding signal intensity
1,WRPRIVPILPYITRL,4.25

# Target: ScBem1-D1
# Assay: as above
# In short: as §1
row,Binder,SPOT peptide array binding signal intensity
1,WRPRIVPILPYITRL,1

# Target: ScBzz1-D1
# Assay: as above
# In short: as §1
row,Binder,SPOT peptide array binding signal intensity
1,WRPRIVPILPYITRL,1.5

# Target: ScBzz1-D2
# Assay: as above
# In short: as §1
row,Binder,SPOT peptide array binding signal intensity
1,WRPRIVPILPYITRL,15.5

# Target: ScCyk3
# Assay: as above
# In short: as §1
row,Binder,SPOT peptide array binding signal intensity
1,WRPRIVPILPYITRL,33

# Target: ScFus1
# Assay: as above
# In short: as §1
row,Binder,SPOT peptide array binding signal intensity
1,WRPRIVPILPYITRL,75

# Target: ScHof1
# Assay: as above
# In short: as §1
row,Binder,SPOT peptide array binding signal intensity
1,WRPRIVPILPYITRL,365

# Target: ScHse1
# Assay: as above
# In short: as §1
row,Binder,SPOT peptide array binding signal intensity
1,WRPRIVPILPYITRL,636

# Target: ScLsb1
# Assay: as above
# In short: as §1
row,Binder,SPOT peptide array binding signal intensity
1,WRPRIVPILPYITRL,32.5

# Target: ScLsb2
# Assay: as above
# In short: as §1
row,Binder,SPOT peptide array binding signal intensity
1,WRPRIVPILPYITRL,7

# Target: ScLsb3
# Assay: as above
# In short: as §1
row,Binder,SPOT peptide array binding signal intensity
1,WRPRIVPILPYITRL,148

# Target: ScLsb4
# Assay: as above
# In short: as §1
row,Binder,SPOT peptide array binding signal intensity
1,WRPRIVPILPYITRL,18.5

# Target: ScMyo3
# Assay: as above
# In short: as §1
row,Binder,SPOT peptide array binding signal intensity
1,WRPRIVPILPYITRL,2

# Target: ScMyo5
# Assay: as above
# In short: as §1
row,Binder,SPOT peptide array binding signal intensity
1,WRPRIVPILPYITRL,0.5

# Target: ScNbp2
# Assay: as above
# In short: as §1
row,Binder,SPOT peptide array binding signal intensity
1,WRPRIVPILPYITRL,224

# Target: ScPex13
# Assay: as above
# In short: as §1
row,Binder,SPOT peptide array binding signal intensity
1,WRPRIVPILPYITRL,1

# Target: ScRvs167
# Assay: as above
# In short: as §1
row,Binder,SPOT peptide array binding signal intensity
1,WRPRIVPILPYITRL,251

# Target: ScSho1
# Assay: as above
# In short: as §1
row,Binder,SPOT peptide array binding signal intensity
1,WRPRIVPILPYITRL,182

# Target: ScSla1-D1-D2
# Assay: as above
# In short: as §1
row,Binder,SPOT peptide array binding signal intensity
1,WRPRIVPILPYITRL,≤ 0

# Target: ScSla1-D3
# Assay: as above
# In short: as §1
row,Binder,SPOT peptide array binding signal intensity
1,WRPRIVPILPYITRL,≤ 0

# Target: SpAbp1-D1
# Assay: as above
# In short: as §1
row,Binder,SPOT peptide array binding signal intensity
1,WRPRIVPILPYITRL,36

# Target: SpBbc1
# Assay: as above
# In short: as §1
row,Binder,SPOT peptide array binding signal intensity
1,WRPRIVPILPYITRL,7

# Target: SpBzz1-D1
# Assay: as above
# In short: as §1
row,Binder,SPOT peptide array binding signal intensity
1,WRPRIVPILPYITRL,179
